PubChem BioAssay AID624202 (National Center for Advancing Translational Sciences (NCATS), 2012)
The campaign covered roughly 380,000 compounds. About 4,000 (1.1%) were called active. Not shown: some 3% with an inconclusive outcome. This is one part of a sample in which actives are shown more often than they occur. Unmarked numbers belong to inactive results. Calls follow the shape of the dose curve; as a rule, active = well fitted activation curve with a large enough effect; inconclusive = small, poorly fitted or top-dose-only effect; inactive = no such curve, though single readings can be large or run the other way.

Experiment: qHTS Assay to Identify Small Molecule Activators of BRCA1 Expression; also: nearly all actives have a fitted effect of over 80% in size
Conditions: MCF7-BRCA1-FFLuc reporter, luminescence, 48 h; series mostly up to 46.1 µM; activation: at the top concentration
Summary of the method: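 48 h compound treatment of MCF7-BRCA1-FFLuc cells (phenol-red free MEM, 37 °C), then 15 min with luciferase substrate and luminescence imaging.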
Potency is read from the fitted curve at half-maximal effect.

| Structure (SMILES) | activation [%] | Potency |
| --- | --- | --- |
| Oc1ccc(-c2cccc(-c3ccc(O)cc3)c2)cc1 |  | 10 µM (active) |
| CN(C)c1ccc(/C=C/c2sc3ccccc3[n+]2C)cc1 | -43.7 |  |
| Cn1cccc1C(=O)OCC(=O)c1ccc(Br)s1 |  | 8.91 µM (active) |
| CN1CCN(S(=O)(=O)c2ccc(NC(=O)c3ccco3)cc2)CC1 | 55.6 |  |
| CC1CCN(C(=S)c2ccc(-c3ccc(Cl)cc3Cl)o2)CC1 | 71.8 |  |
| CCN(CC)/[N+]([O-])=N/OCOC(=O)Cc1c(C)n(C(=O)c2ccc(Cl)cc2)c2ccc(OC)cc12 | -16 |  |
| CCNC(=O)c1sccc1-n1cccc1 | -2.78 |  |
| O=C(CCCCn1c(=O)c2ccccc2n(CC(=O)Nc2cccc(C(F)(F)F)c2)c1=O)NCc1ccc2c(c1)OCO2 | 4.95 |  |
| COc1cc(OC)c(C(=S)N2CCCC2)cc1OC | -5.45 |  |
| COc1ccc(Cn2c(=O)n(-c3ccccc3C)c(=O)c3c4c(sc32)CN(C(C)=O)CC4)cc1 | -6.11 |  |
| COc1ccccc1N1CCN(C(=O)C2CCN(S(=O)(=O)c3c(C)noc3/C=C/c3ccc(C)cc3)CC2)CC1 | -17.8 |  |
| O=C(Cn1c(=O)n(Cc2ccccc2)c(=O)c2sc3ccccc3c21)Nc1ccccc1F | 1.09 |  |
| CC(C)Cc1cc(C(=O)NCCc2ccccc2)no1 |  | 5.01 µM (active) |
| Cc1ccc(NC(=O)c2ccco2)cc1 |  | 7.94 µM (active) |
| c1ccc(-c2c[nH]c(-c3ccccc3)c2)cc1 | 41.4 |  |
| ClC/C=C/C[n+]1ccccc1Cl | 29.9 |  |
| CN1CCC[C@@H]1CCO[C@](C)(c1ccccc1)c1ccc(Cl)cc1 | 0 |  |
| COc1ccc(CN2C(=O)C(NC(=O)c3cccc(C)c3)(C(F)(F)F)N=C2c2ccccc2)cc1 (stereo not given) | -23 |  |
| CCOc1ccc(NC(=O)Cn2c(C)ccc(C#N)c2=O)cc1 | 0 |  |
| O=C(Nc1ccc(F)cc1F)c1cnn(-c2ccc(F)cc2)c1-n1cccc1 | -12.7 |  |
| CCCCCn1c(=O)[nH]c2cc(C(=O)NCCN(C)CCCC)ccc2c1=O | -3.6 |  |
| COC(=O)c1ccccc1NS(=O)(=O)c1ccc2c(c1)CCCN2C(C)=O | 3.64 |  |
| CCc1c(C)sc(NC(=O)c2cccs2)c1C(N)=O |  | 3.55 µM (active) |
| O=C(CSc1nnc(-c2ccncc2)n1-c1ccccc1)Nc1ccc(Cl)c(Cl)c1 | -9.9 |  |
| O=C(CCC(=O)c1cccs1)NC1CCCCCC1 | 61.2 |  |
| Cn1cccc1C(=O)OCC(=O)NCCc1ccccc1 | 62.9 |  |
| CC(=O)c1ccc(NC(=O)c2nc3nc(C)cc(C(F)F)n3n2)cc1 | 21.9 |  |

| Structure (SMILES) | activation [%] | Potency |
| --- | --- | --- |
| CCCCOC(=O)Nc1nccs1 | 57.8 |  |
| COc1cccc(CC(=O)OCC(=O)NCc2ccc3c(c2)OCO3)c1 | -10.7 |  |
| COc1cccc(C(O)c2nc(-c3ccc(C)c(C)c3)cs2)c1 (stereo not given) | 35.3 |  |
| CCN(CC)CCNC(=O)c1cc2c(=O)oc3ccc(C)cc3c2s1 | 6.45 |  |
| COc1ccc2nc(N3CCN(C(=O)c4ccc([N+](=O)[O-])o4)CC3)sc2c1 | -54.7 |  |
| Cn1c(SCC(=O)N2CCCC2)nnc1-c1cccs1 | 12.3 |  |
| CCOc1ccc(C(=O)CCC(=O)NC2=NCCS2)cc1 | -0.556 |  |
| N#CC(=C1CCCC1)c1nc(-c2ccc(Cl)cc2)cs1 |  | 6.31 µM (active) |
| CN1C(=O)/C(=C/C=C2\SCCN2C)OC1=S |  | 5.62 µM (active) |
| Cc1ccc(NC(=O)Nc2cccnc2)cc1 |  | 12.6 µM (active) |
| CC1=C(C(=O)OCc2ccc(C)cc2)C(c2c(Cl)cccc2Cl)CC(=O)N1 (stereo not given) | 13 |  |
| C/C(=N\Nc1cccc(C(=O)O)c1)c1ccc2c(c1)Nc1ccccc1S2 |  | 7.08 µM (active) |
| CCOC(=O)c1ccc(NC(=O)c2csc3c2CCCCC3)cc1 | 34.8 |  |
| O=C(N/N=C/c1c[nH]c2ccccc12)c1ccccc1O |  | 8.91 µM (active) |
| Cc1ccc(/C=N/NC(=S)NC2CCCCC2)o1 |  | 4.47 µM (active) |
| NC1=NC(c2cc(F)cc(F)c2)n2c(nc3ccccc32)N1 (stereo not given) | 12.8 |  |
| CC(=O)Nc1ccc(NC(=O)C2CCCN(S(=O)(=O)c3ccc4c(c3)CCCC(=O)N4)C2)cc1 (stereo not given) | 7.29 |  |
| CCN(CC)C(=O)CSc1nnc(-c2ccc(S(=O)(=O)NCc3ccccc3Cl)cc2)o1 | -7.09 |  |
| Cc1ccsc1/C=C1\SC(N2CCOCC2)=NC1=O |  | 11.2 µM (active) |
| Cc1ccc(-c2noc(-c3ccccc3C(=O)NCC3CCCO3)n2)cc1 (stereo not given) | 10.2 |  |
| COc1cc(-c2nnn(CC(=O)NCc3ccccc3)n2)cc(OC)c1OC | -8.64 |  |
| Cc1cc(N2CCN(c3cccc(C(F)(F)F)c3)CC2)n2nc(-c3ccccc3)nc2n1 | -34.4 |  |
| COc1cccc(NC(=O)CSc2nnc(-c3cccnc3)o2)c1 | -36.4 |  |
| CC(C)CNC(=S)Nc1ccc(F)cc1 |  | 10 µM (active) |
| Cc1ccc(N2CCN(C(=O)CCc3c(C)nc4c(c3C)c(=O)n(C)c(=O)n4C)CC2)c(C)c1 | -5.92 |  |
| CC(=O)c1cccc(NC(=O)[C@@H](NC(N)=O)C(C)C)c1 | -13.3 |  |
| COc1ccc(NC(=O)Cn2c(=O)cc(C)c3c(C)nn(-c4cccc(Cl)c4C)c32)cc1OC | 6.76 |  |

| Structure (SMILES) | activation [%] | Potency |
| --- | --- | --- |
| CC(C)c1ccc(NC(=S)NC2CC3C=CC2C3)cc1 (stereo not given) |  | 4.47 µM (active) |
| Cc1cc(C)c(NC(=O)CN2CCCCCC2)c(C)c1 | 86.6 |  |
| CCc1nnc(NC(=O)c2cccs2)s1 |  | 12.6 µM (active) |
| Cc1cc2nc(SCCN3CCOCC3)[nH]c2cc1C |  | 4.47 µM (active) |
| COc1ccccc1Nc1ncc(C(C)=O)c(C)n1 |  | 10 µM (active) |
| COC(=O)C1=C(c2ccccc2)c2ccccc2S(=O)(=O)N1CC(=O)Nc1ccccc1C(F)(F)F | -3.16 |  |
| CSc1ccc(CCNC(=O)c2cnn(-c3ccccc3)c2-n2cccc2)cc1 | 0 |  |
| Nc1ccc(/C=C/c2ccnc3ccccc23)c([N+](=O)[O-])c1 | 16.1 |  |
| CSCCC(NC(=O)c1ccco1)C(=O)Nc1cc(C)ccn1 (stereo not given) | -7.71 |  |
| O=C(COC(=O)c1ccccn1)NNC(=O)c1ccc([N+](=O)[O-])cc1 | 0.358 |  |
| c1ccc(Cn2nnc3c(N4CCCCC4)ncnc32)cc1 | 32 |  |
| COCCNC(=O)c1ccc2c(c1)N=C(C)c1cc(C)ccc1S2 | -66.9 |  |
| CN(C(=N)N)c1ccc(/C=C2\C=Cc3ccccc32)cc1 | 45.5 |  |
| Cc1cccc(NC(=O)CSc2nc3c(oc4ccccc43)c(=O)n2-c2ccc(F)cc2)c1 | -1.49 |  |
| Cc1ccc(S(=O)(=O)c2nc(NCCCn3ccnc3)sc2Cl)cc1 | -18.5 |  |
| CCOc1ccc(NC(=O)c2ccc(NC(=O)CN3C(=O)C(=O)N(CC(C)C)C3=O)cc2)cc1 | 38.8 |  |
| COc1ccc2c(c1)c(N1CCCC1=O)c(C(=O)Nc1ccc(OC)c(Cl)c1)n2C | -41.1 |  |
| O=C(Nc1ccc(Cl)cc1)Nc1ccc(Oc2cccnc2)nc1 | 28.1 |  |
| CC(=O)c1ccc(NC(=O)C2CCN(S(=O)(=O)c3c(C)noc3/C=C/c3ccc(C)cc3)CC2)cc1 | 13.2 |  |
| O=C(Cn1c(=O)n(-c2ccc(F)cc2)c(=O)c2sc3ccccc3c21)NC1CCCC1 | -12.4 |  |
| Cc1ccc2c(Cl)c(C(=O)NCCCn3ccnc3)sc2c1 | -2.83 |  |
| Cc1cc2c(cc1S(=O)(=O)CCC(=O)Nc1ccc(OC(F)(F)F)cc1)OCC(=O)N2 | 6.63 |  |
| COc1ccc(Nc2ncnc3sc(C)cc23)cc1 |  | 8.91 µM (active) |
| CC(C)CC(=O)Nc1ccc(Cc2ccncc2)cc1 | -0.517 |  |
| O=C(NC1CCCC1)c1cc(-c2ccccc2)on1 | 3.84 |  |
| O=C(NCCc1cccc(F)c1)C1CCCN(c2nc3ccccc3s2)C1 (stereo not given) | -15.9 |  |
| CCC(C)c1ccc(NC(=O)COC(=O)C2CCCC2)cc1 (stereo not given) | 63.6 |  |

| Structure (SMILES) | activation [%] | Potency |
| --- | --- | --- |
| CC(C)CNC(=S)NNC(=O)c1nn(C)cc1Cl | 7.17 |  |
| COc1ccc(-c2nc3ccccc3o2)cc1NC(=O)c1cc([N+](=O)[O-])ccc1N1CCOCC1 | 11.7 |  |
| O=C(NCCC1=CCCCC1)c1ccc(Cl)c([N+](=O)[O-])c1 |  | 7.94 µM (active) |
| Nc1c(C(=O)Nc2ccc3c(c2)OCCO3)nnn1Cc1ccccc1 |  | 4.47 µM (active) |
| COc1ccc(NC(=O)COC(=O)c2n[nH]c3ccccc23)c(OC)c1 | -36.1 |  |
| CC(C)=CCc1c(O)c(CC=C(C)C)c2occ(-c3ccc(O)cc3)c(=O)c2c1O | -9.95 |  |
| Cc1sc2ncnc(N3CCC(C(=O)Nc4nc5ccc(Cl)cc5s4)CC3)c2c1C | -10.5 |  |
| COc1cccc(Nc2nc(N)c([N+](=O)[O-])c(NCc3ccco3)n2)c1 | 0.078 |  |
| Cc1cc(Cl)ccc1NC(=O)Cc1ccc(NC(=O)N2CCCCc3ccccc32)cc1 | 0 |  |
| Cc1ccccc1-c1nnn(CC(=O)c2ccc(S(=O)(=O)N3CCCC3)cc2)n1 | -30.9 |  |
| CCOC(=O)Cc1ccc(NC(=O)Nc2c[nH]c(=O)[nH]c2=O)cc1 | 9.34 |  |
| O=C(Nc1ccccc1)c1ccc2c(c1)OCO2 |  | 10 µM (active) |
| CC(C)(C)c1ccc(C(=O)C[n+]2cccc3cc(Cl)ccc32)cc1 | -79 |  |
| COc1ccc(/C=C/c2ccnc3ccccc23)cc1OC | -23.9 |  |
| COc1ccc(Cc2nc3ccc(C(=O)NCC4CCOCC4)cc3o2)cc1OC | -5.09 |  |
| Fc1cccc(Cl)c1COc1ccc(-c2nnco2)cc1 | 36.9 |  |
| O=C(Nc1ccc2nc(SCCOc3ccccc3Cl)sc2c1)c1ccco1 | 3.88 |  |
| COc1ccc(N2C(=O)CSC23C(=O)N(Cc2cccc(F)c2)c2ccccc23)cc1Cl (stereo not given) | -50.1 |  |
| COc1ccccc1CNc1ccc(-c2nc(-c3ccccc3C)no2)cc1[N+](=O)[O-] | 3.58 |  |
| Oc1ccc(Cl)cc1C1C=C(c2ccc3c(c2)OCO3)NC(c2c(F)cccc2Cl)N1 (stereo not given) | -40.2 |  |
| COc1ccc(NC(=O)CSc2ccc(-c3ccco3)nn2)c(OC)c1 | -0.876 |  |
| CCOc1ccc(OCC)c(NC(=O)c2c(C)nn(-c3ccccc3)c2-n2cccc2)c1 | 65.8 |  |
| COc1ccccc1C(=O)OCc1cc(=O)n2nc(-c3cccs3)sc2n1 | -16.9 |  |
| O=C(/C=C/c1ccc(N2CCOCC2)cc1)c1ccccc1 |  | 3.16 µM (active) |
